rCAG RNA binder – molecules binding r(CAG) RNA repeats | r(CAG) RNA repeat, TO-PRO-1 dye displacement fluorescence | inhibition, % at 3 µM | 1.3% of 370,000 active | AID 651821;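 active means inhibition above the plate cutoff, the mean of all test compounds on that plate plus 3 SD, cut at about 35% in these data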;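 further: 0% = DMSO alone and 100% = 100 µM mitoxantrone as full dye displacement; higher means more dye released from RNA so lower well fluorescence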
PG9 Ab binder – small molecules binding HIV-1 gp120 antibody PG9; 0.43% of 360,000 active; inhibition, % at 6.7 µM; TR-FRET gp120-PG9 antibody binding; in the data active means inhibition above about 8.5%
sPLA2-III inh – Blocks human group III sPLA2 activity. inhibition, % at 12.2 µM. Q9NZ20. AID 743126. QFRET BODIPY PC-A2 liposome hydrolysis, fluorescence. 0.56% of 370,000 active;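 active means inhibition above mean plus 3 SD of compounds lying within the high and low control bounds, cut at about 19% in these data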;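 further: 0% = median of test compound wells and 100% = no enzyme DMSO wells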
Target sequence (Q9NZ20 whole entry, looked up): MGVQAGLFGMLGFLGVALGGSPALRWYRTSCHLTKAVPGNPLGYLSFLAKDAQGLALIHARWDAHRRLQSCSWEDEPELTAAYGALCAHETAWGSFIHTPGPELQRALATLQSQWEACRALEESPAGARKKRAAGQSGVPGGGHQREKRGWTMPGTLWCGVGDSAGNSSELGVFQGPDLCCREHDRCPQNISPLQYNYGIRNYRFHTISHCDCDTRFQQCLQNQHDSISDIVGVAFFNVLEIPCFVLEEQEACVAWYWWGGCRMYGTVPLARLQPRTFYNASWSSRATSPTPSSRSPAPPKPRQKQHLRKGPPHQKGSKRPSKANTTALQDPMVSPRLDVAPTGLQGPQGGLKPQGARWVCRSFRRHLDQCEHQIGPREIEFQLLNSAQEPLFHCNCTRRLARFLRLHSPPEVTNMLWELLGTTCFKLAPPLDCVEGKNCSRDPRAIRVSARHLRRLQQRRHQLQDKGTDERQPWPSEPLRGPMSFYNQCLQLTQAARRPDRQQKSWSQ
MsrA act – bovine methionine sulfoxide reductase A activation; purified bovine MsrA, absorbance read-out; activation, % at 10.6 µM; 0.3% of 360,000 active; in the data active means activation above about 7.5%;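 further: 0% = vehicle and 100% = reference activator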
MsrA inh – inhibits bovine methionine sulfoxide reductase A; purified bovine MsrA, absorbance read-out; 0.75% of 360,000 active; AID 651718; inhibition, % at 15.5 µM; in the data active means inhibition above about 4.5%;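 further: 0% = vehicle wells with enzyme and 100% = reference inhibitor wells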
rCAG binder conf – r(CAG) RNA repeat binding, confirmation; inhibition, % at 3 µM; shares compounds with rCAG RNA binder; AID 652065; 70% of 4,300 active; TO-PRO-1 dye displacement fluorescence;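 active means inhibition above a per-plate cutoff, the mean inhibition of sample wells plus 3 SD, cut at about 35% in these data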;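 further: loss of TO-PRO-1 fluorescence as compound displaces dye from 1x1 AA loop RNA; 0% = DMSO only wells and 100% = 100 µM mitoxantrone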
DNA CAG counter – DNA CAG dye complex inhibition counter-screen; 94% of 4,300 active; d(CAG) DNA oligo TO-PRO-1 dye displacement, fluorescence; AID 652068; inhibition, % at 3 µM; shares compounds with rCAG RNA binder;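 active means inhibition above its plate's cutoff, the mean test-well inhibition plus 3 SD, cut at about 4.8% in these data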;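 further: 0% = DNA dye mix with DMSO and 100% = 100 µM mitoxantrone; hits displace the dye from DNA and so lower well fluorescence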
Starred values were filed as active, the others as inactive; / = not tested or not shown. Shown are actives, neighbours in structure and some others; about 3.2% of the full set was active somewhere.

SMILES | rCAG RNA binder | PG9 Ab binder | sPLA2-III inh | MsrA act | MsrA inh | rCAG binder conf | DNA CAG counter
CC(=O)c1sc(NS(=O)(=O)c2ccc(C)cc2)nc1C | 9 | 3 | -8 | -16 | 4 | / | /
CC1(C(=O)NS(=O)(=O)c2ccccc2C(F)(F)F)CCN1C(=O)COc1ccc(Cl)cc1 (stereo not given) | 22 | -2 | -6 | -2 | -1 | / | /
Cc1ccc(C(=O)O)cc1NC(=S)NC(=O)c1ccc(-c2ccccc2)cc1 | 55* | -1 | -2 | -1 | 0 | 67* | 20*
CCc1ccc(C(=O)/C=C/Nc2ccc(S(=O)(=O)Nc3onc(C)c3C)cc2)cc1 | 57* | -2 | -21 | -10 | 0 | 79* | 37*
CCCC[C@@H]1C(=O)N2N=Cc3cscc3[C@H]2N2N=Cc3cscc3[C@@H]12 | 4 | / | 0 | / | / | / | /
CC(=O)N1CCc2cc(S(=O)(=O)NC3CCN(C(=O)OCc4ccccc4)CC3)ccc21 | 1 | / | -14 | / | / | / | /
CCOC(=O)C1=NOC(C(C)=O)(C(=O)Nc2cc(C)cc(C)c2)C1 (stereo not given) | 1 | / | -2 | / | / | / | /
O=C(N[C@H](C(=O)N1CCC[C@H]1C(=O)NC1CCCC1)C1CCCCC1)c1ccc(Cl)c(Cl)c1 | 3 | 4 | 3 | / | 0 | / | /
COC(=O)c1sc(-c2ccc(Cl)cc2)cc1NC(=O)c1ccccc1C(=O)O | 71* | 4 | 0 | -5 | 3 | 80* | 46*
CCN(CC)S(=O)(=O)c1ccc(NC(=O)COC(=O)c2cc(S(=O)(=O)Nc3ccc(OC)cc3)ccc2O)cc1 | 36* | -1 | -45 | -1 | 0 | 61* | 26*
Cn1c(NC(=O)c2ccccc2)nc(Cc2ccccc2)c1Cc1ccccc1 | 0 | / | 0 | / | / | / | /
O=C(Nc1nnc(-c2ccccc2Cl)o1)c1nc2ccccc2s1 | 40* | -1 | -7 | -7 | 2 | 47* | 13*
COC(=O)c1sc(-c2ccccc2)cc1NC(=O)C1CC1 | 0 | 2 | 1 | -5 | 1 | / | /
CC(/C=N\NC(=O)CSc1nnc(-c2ccc(Br)cc2)n1-c1ccccc1)=C\c1ccco1 | 16 | / | -5 | / | / | / | /
CC(=O)CSc1nnc(-c2ccc(S(=O)(=O)N3CCCC3)cc2)n1C | 0 | 1 | 1 | -1 | 1 | / | /
CS(=O)(=O)Nc1ccc(C(=O)CC(=O)Nc2ccc([N+](=O)[O-])cc2)cc1 | 37* | 1 | -22 | -12 | 4 | 14 | 9.4*
CCCCNc1nccnc1-c1cccc(C=O)c1 | 1 | 0 | 3 | -1 | 0 | / | /
COc1ccc(/C=C2\SC(=S)N(CCCC(=O)Nc3ccc(C(=O)O)cc3)C2=O)cc1OC | 64* | -2 | -18 | -8 | 1 | 53* | 18*
COc1ccc(C(=O)Nc2ccc(S(=O)(=O)Nc3cnc4ccccc4n3)cc2)cc1 | 46* | -1 | -3 | -3 | 0 | 28 | 5.7*
O=S(=O)(Nc1ncnc2scc(-c3ccc(F)cc3)c12)c1cc(F)ccc1F | 54* | -2 | -29 | -2 | 1 | 55* | 20*
O=C(Nc1ccccc1C(=O)O)c1cc(S(=O)(=O)N2CCCCC2)c(Cl)cc1Cl | 70* | 0 | -19 | -3 | 0 | 62* | 20*
O=C(O)c1ccc(Cl)c(S(=O)(=O)N(Cc2ccccc2)c2ccccc2)c1 | 38* | 0 | -16 | -3 | 1 | 39* | 9.6*
Cc1ccc(NC2=C/C(=N/S(=O)(=O)c3cccs3)c3ccccc3C2=O)cc1C | 1 | -4 | -4 | -5 | -1 | / | /
COc1cccc2cc(C(=O)C3=C(O)C(=O)N(c4cc(C)on4)C3c3cccs3)oc12 (stereo not given) | 44* | 4 | -1 | -11 | 0 | 62* | 27*
Cc1cccc(NS(=O)(=O)c2nnc(NC(=O)C3CCCCC3)s2)c1 | 37* | 0 | -28 | 0 | 1 | 20 | 5.3*
SMILES | rCAG RNA binder | PG9 Ab binder | sPLA2-III inh | MsrA act | MsrA inh | rCAG binder conf | DNA CAG counter
Cc1ccccc1C(=O)Nc1cccc(C(=O)N/N=C/c2cc(Cl)cc([N+](=O)[O-])c2O)c1 | 87* | -3 | 12 | -2 | 1 | 73* | 36*
COc1ccc(C(=O)COC(=O)/C=C/c2ccc(S(=O)(=O)Nc3cccc(S(N)(=O)=O)c3)cc2)cc1 | 46* | -1 | -52 | -6 | 1 | 60* | 20*
Nc1nc(-c2cc(O)ccc2[N+](=O)[O-])cc(-c2ccccc2)c1[N+](=O)[O-] | 57* | 2 | 8 | -8 | 1 | 44* | 24*
Cc1ccc(SCc2cc(=O)c3c(=O)n(-c4ccccc4)[nH]c3[nH]2)cc1 | 62* | -5 | 11 | -11 | 3 | 43* | 17*
COC(=O)c1c(NC(=O)C2CCCCC2C(=O)O)sc2c1CCCCC2 (stereo not given) | 48* | 5 | 3 | -13 | 2 | 33 | 5.7*
O=C(CN1C(=O)S/C(=C\c2cc(Cl)c(O)c(Cl)c2)C1=O)Nc1ccccc1 | 48* | -2 | -6 | -2 | 0 | 50* | 16*
O=C(N/N=C1/CCSC1)c1cc(Br)ccc1O | 41* | -2 | 15 | -2 | 1 | 16 | 7.3*
Cn1c(=O)c2[nH]c(SCC(=O)NCCc3cccc(F)c3)nc2n(C)c1=O | 6 | / | 2 | / | / | / | /
O=C1CCC[C@H]2C[C@H](NCc3ccc(F)cc3)CC[C@]23CCCN13 | / | / | 4 | / | / | / | /
COc1ccc(S[C@]2(C(=O)N3CCOCC3)CC(=O)N(C(=O)/C=C/c3ccccc3)[C@@H]2c2ccc(OC)cc2)cc1 | 10 | / | -6 | / | / | / | /
O=C(c1ccccc1Cl)N1CCC(Oc2cccnc2)CC1 | 0 | / | 6 | / | / | / | /
COc1cccc2cc(-c3nc(-c4cccs4)cs3)c(=O)oc12 | 19 | -1 | 1 | -1 | 0 | / | /
O=C(O)CCCN1C(=O)/C(=C/c2cn(-c3ccccc3)nc2-c2cccs2)SC1=S | 64* | 1 | 0 | 0 | 1 | 82* | 44*
CC1(C(=O)NS(=O)(=O)c2ccc3ccccc3c2)CCN1C(=O)CC1CCCCC1 (stereo not given) | 39* | 0 | -15 | -2 | 0 | 57* | 20*
COc1cc(C2C(C(=O)c3cccs3)=C(O)C(=O)N2c2cc(C)on2)ccc1O (stereo not given) | 7 | 0 | -6 | -11 | 4 | / | /
COc1cccc2cc(C(=O)C3=C(O)C(=O)N(Cc4ccco4)C3c3cccnc3)oc12 (stereo not given) | / | / | / | -2 | / | / | /
CC(NCc1ccco1)C(=O)N1CCN(c2ccc(F)cc2)CC1 (stereo not given) | 3 | / | 6 | / | / | / | /
